Laboratory results: PubChem BioAssay AID686978 (National Center for Advancing Translational Sciences (NCATS), 2013)
In all, about 420,000 compounds went through this assay and about 64,000 (15%) were called active. Not shown: some 27% with an inconclusive outcome. The call rests on the fitted dose curve; in most records, active means well fitted inhibition curve with a large enough effect; inconclusive means small, poorly fitted or top-dose-only effect; inactive means flat fitted curve, though single readings scatter. These entries were drawn from the full list. Entries that show only a call come without a potency.

Experiment: qHTS for Inhibitors of human tyrosyl-DNA phosphodiesterase 1 (TDP1): qHTS in cells in absence of CPT; further: nearly all actives have a fitted effect of over 55% in size
Conditions: DT40 Tdp1-/- hTDP1 cells, no CPT, ATP luminescence, 48 h; activity change, negative = growth inhibition: at 46.2 µM (top of the series)
In short: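 Growth kinetics read by CellTiter-Glo luminescence after ≥48 hr at 37 °C. Cells: DT40 Tdp1-/- stably carrying human TDP1, 400 per well, compound exposure in the absence of CPT (DMSO vehicle).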
Potency means the concentration at half of the fitted maximal effect.

SMILES	Potency
COC(=O)C1=C(C)Nc2ncnn2C1c1cccnc1 (stereo not drawn)	inactive
O=C(CCc1nc(CN2CCN(S(=O)(=O)c3ccc(F)cc3)CC2)no1)N1CCCCC1	inactive
COC(=O)CCC(=O)N1CCCC(CO)(Cc2ccccc2)C1 (stereo not drawn)	inactive
Cc1cc(-c2n[nH]c(=S)n2/N=C/C(Br)=C/c2ccccc2)n[nH]1	2.06 µM (active)
Cc1ccc(NC(=O)NCC(c2cccnc2)N2CCOCC2)cc1 (stereo not drawn)	inactive
O=C(CSc1cccc2cccnc12)N/N=C/c1cccnc1	4.11 µM (active)
Cn1c(=O)c2ccccc2n(CC(=O)Nc2ccc3c(c2)OCCO3)c1=O	9.2 µM (active)
COc1ccc(-c2ccc(OC(=O)NC3CCS(=O)(=O)C3)cc2)cc1 (stereo not drawn)	8.2 µM (active)
O=CN1CCN(C(=O)c2ccc3c(c2)OCO3)CC1	inactive
CNC(=O)c1ccc(NC(=O)c2cccc(C(F)(F)F)c2)cc1	inactive
CCOc1ccc(NC(=O)CC2C(=O)N(c3cccc(OC)c3)C(=O)N2C2CCCCC2)cc1 (stereo not drawn)	inactive
COc1ccc(N2CCN(C(=O)COC(=O)c3cccc(S(=O)(=O)Nc4ccccc4OC)c3)CC2)cc1	20.6 µM (active)
Cc1ccc(S(=O)(=O)Nc2nc(C)cc(-n3nc(C)cc3C)n2)cc1	inactive
COc1ccc(CSc2nnnn2-c2ccc(C(=O)O)cc2)cc1	inactive
CCOc1ccc(OCC)c(NC(=O)C(NS(=O)(=O)c2ccc3c(c2)oc(=O)n3C)C(C)C)c1 (stereo not drawn)	inactive
O=C(Nc1cccc(NC(=O)c2ccco2)c1)c1cnccn1	inactive
CC(=O)c1ccc(N2CCN(c3nc4c(S(=O)(=O)c5ccccc5)nnn4c4ccc(Cl)cc34)CC2)cc1	inactive
Oc1cc2c(cc1O)CN(C(=S)NCCc1ccc(Cl)cc1)CCC2	8.91 µM (active)
CCOC(=O)CC1C(=O)NCCN1c1nc2c(C)cccn2c(=O)c1/C=C1\SC(=S)N(C(C)CC)C1=O (stereo not drawn)	18.4 µM (active)
C/C(=N\NC(=O)c1nc(C)cc(C)n1)c1ccccc1	inactive
CC(=O)c1ccc(NC(=O)CSC(=S)N2CCCC2)cc1	inactive
c1ccc2nc(C3=NCCN3)cnc2c1	inactive
COc1ccccc1CNC(=O)CCCn1c(=O)c2ccccc2n(CC(=O)Nc2ccc(C)cc2Cl)c1=O	inactive
CN1CCN(C(=O)C2C3C=CC(C3)C2C(=O)O)CC1 (stereo not drawn)	inactive
CCOc1ccc(C(C)=O)cc1COC(=O)CNC(=O)c1cccs1	inactive
C=CCn1c(=O)n(C)c2c(=O)n(C)c(=O)n(C)c21	inactive

SMILES	Potency
Cc1ccc(NC(=O)CN2c3ccccc3S(=O)(=O)c3ccccc32)cc1F	18.4 µM (active)
COc1ccc(CNC(=O)c2cc(=O)c3c(C)cc(C)cc3o2)cc1	inactive
COc1cc(SC)ccc1C(=O)NCCOc1ccccc1Cl	inactive
CO/N=C(\N)c1ccc([N+](=O)[O-])cc1	inactive
O=C(COc1ccccc1F)OCc1cc(=O)n2nc(C3CCCCC3)sc2n1	inactive
S=c1nccc(-c2cc(Cl)sc2Cl)[nH]1	inactive
CCN(CC)CCCNC(=S)N(CCO)Cc1cc2cc3c(cc2[nH]c1=O)OCO3	inactive
O=C1CCCCC(=O)c2ccccc2N1	inactive
CCC(=O)N1CCCC1(C)C(=O)Nc1ccc2c(c1)CCN2C(C)=O (stereo not drawn)	inactive
O=C1CC(c2ccccc2)CC2=C1C(c1ccco1)n1nc(C(F)(F)F)nc1N2 (stereo not drawn)	14.1 µM (active)
CCOC(=O)C(C)Oc1cccc2c(=O)n(CC(=O)N3CCc4ccccc43)ccc12 (stereo not drawn)	inactive
CCOc1ccc(NC(=O)c2ccc(NC(=O)CN3C(=O)C(=O)N(CC(C)C)C3=O)cc2)cc1	inactive
O=C(NCc1ccccc1)C1CCN(S(=O)(=O)c2ccc3[nH]c(=O)ccc3c2)CC1	inactive
O=C(CSc1nnc(-c2ccccc2O)o1)NC1CCCCC1	inactive
O=C(OCC(=O)N1CCN(c2ccccc2)CC1)c1ccc([N+](=O)[O-])s1	4.61 µM (active)
CCCNc1c(N)c(=O)c1=O	inactive
O=C(C1CCN(C2CCN(Cc3ccc4cc(F)ccc4n3)CC2)CC1)N1CCCC1	inactive
Nc1nonc1C(=O)NCCc1ccccc1	inactive
CCOC(=O)[C@]12CCC=C1N(Cc1ccco1)C(=O)[C@H](CC(=O)NCc1cccc(C(F)(F)F)c1)C2	25.9 µM (active)
CCCCCCCCC(=O)NCCOc1ccccc1	inactive
CC(C)CC(CC(C)C)=NNC(=O)c1ccc(CSc2nncn2C)cc1	inactive
CCCOc1ccc(N/C=C/C(=O)C(C)(C)C)cc1	inactive
O=C(N[C@H]1CC[C@H](CC(=O)N2CCCCC2)O[C@@H]1CO)c1cccc(F)c1	inactive
CCN1CC(CN(C)Cc2nc(-c3ccc(Cl)cc3)no2)CC1=O (stereo not drawn)	16.4 µM (active)
CCOc1ccc(S(=O)(=O)N2CCC(c3ccccc3)CC2)cc1C(=O)O	inactive
Cc1cccc(OCCC(=O)Nc2ccccc2C(N)=O)c1	11.6 µM (active)

SMILES	Potency
C#CCOc1ccc(C2CC(=O)Nc3c2c(C)nn3-c2nc(C)cc(C)n2)cc1 (stereo not drawn)	20.6 µM (active)
COc1cc2ccccc2cc1C(=O)Nc1cccc(-c2nc3ccccc3o2)c1	20.6 µM (active)
COc1ccc(CCN(C)CCN2C(=O)c3ccccc3C2=O)cc1OC	inactive
COc1ccccc1NS(=O)(=O)c1ccc(C(=O)N2CCN(c3ccccc3O)CC2)cc1	16.4 µM (active)
O=C(COC(=O)/C=C/c1ccc2c(c1)OCO2)NC1CCS(=O)(=O)C1 (stereo not drawn)	inactive
Cc1c(NC(=O)c2cc(=O)c3ccccc3o2)c(=O)n(-c2ccccc2)n1C	inactive
Cc1ccc(CNC(=O)CCN2C(=O)[C@@H]3Cc4ccccc4CN3C2=O)cc1	inactive
COc1ccc(NC(=O)c2sc3nc[nH]c(=O)c3c2C)cc1	inactive
CC(=O)Nc1ccc(S(=O)(=O)N2CCN(S(=O)(=O)c3cccs3)CC2)cc1	inactive
C=C(C)c1cccc(C(C)(C)NC(=O)N2CCN(c3ncccn3)CC2)c1	inactive
COC(=O)c1ccc(N(CC(=O)NC2CCCC2)C(=O)CNC(=O)c2ccco2)cc1	inactive
COc1cccc(CNC(=O)C2CCCN(S(=O)(=O)N3CC(C)CC(C)C3)C2)c1 (stereo not drawn)	inactive
COc1cc(C=NC2CCCCC2)ccc1O	inactive
O=C(C[C@H]1C/C=C\C[C@@H](NC(=O)OCC2c3ccccc3-c3ccccc32)C(=O)O[C@@H](c2ccccc2)CNC1=O)N[C@H](CO)Cc1ccccc1	18.4 µM (active)
CCOC(=O)N1CCN(C(=O)CNC(=O)Cc2ccc(Cl)cc2)CC1	inactive
COc1ccc(NC(=O)C(c2ccncc2)n2c(=O)c(-c3cc4ccccc4[nH]3)nc3ccccc32)cc1 (stereo not drawn)	18.4 µM (active)
COCCNC(=O)CSc1nc2c(n1-c1ccccc1)CCCC2	inactive
Cn1c(SCC(=O)N/N=C/c2ccc(O)c(O)c2)nc2ccccc21	18.4 µM (active)
O=C(Cn1cnc2c(OCc3ccccc3)ncnc21)NCCCn1ccnc1	inactive
O=C(CNC(=O)c1ccc(-c2ccccc2)cc1)OCc1ccc(Cl)cc1	inactive
Cn1c(SCC(=O)Nc2nccs2)nnc1-c1cccnc1	inactive
Cc1ccc(S(=O)(=O)N(C)C)cc1NC(=O)c1ccc(-n2cncn2)c([N+](=O)[O-])c1	inactive
C[C@H](NC(=O)C1CCN(S(=O)(=O)c2ccccc2)CC1)C(=O)NCc1ccccc1	inactive
Cc1c(NC(=O)/C=C/C(=O)O)cccc1[N+](=O)[O-]	inactive
COc1ccc(CNC(=O)c2ccc(NS(=O)(=O)c3ccc4[nH]c(=O)[nH]c4c3)cc2)cc1OC	inactive
C[N+](C)(C)CCNC(=O)c1c(O)c2c([nH]c1=O)CCCC2	inactive

SMILES	Potency
CC(CC(=O)N1CCN(c2ccccc2)CC1)S(=O)(=O)c1ccc2c(c1)NC(=O)CS2 (stereo not drawn)	20.6 µM (active)
COc1ccccc1C(C)NC(=O)Cc1ccsc1 (stereo not drawn)	inactive
O=c1c2ccccc2ncn1/N=C/c1ccccc1	inactive
O=C1OCCN1C(=O)[C@H]1[C@H](c2ccccc2)C(c2ccc(F)cc2)=NN1c1ccccc1	inactive
COc1ccc(NC(=O)COC(=O)c2ccncc2)c(OC)c1	inactive
COc1cccc(NC(=S)C(C#N)=C2N(C)c3ccccc3N2C)c1	inactive
COCn1c(C(O)c2ccccc2)cc2ccccc21 (stereo not drawn)	inactive
CCCCn1c(SCC(=O)N2CCCC2=O)nc2cc(S(N)(=O)=O)ccc21	inactive
CC(C)CCN1CCN=C1N(C)C	inactive
CCN(CC(=O)NC(C)C)C(=O)c1cc(S(=O)(=O)N2CCCCC2)ccc1N1CCCCC1	inactive
CCOC(=O)c1ccc(NC(=O)CSc2nnc(COc3ccccc3OC)n2C)cc1	inactive
O=C(Nc1cccnc1)c1cc2cc(Br)ccc2oc1=O	inactive
CCOC(=O)Nc1ccc2c(c1)N(C(=O)CCN1CCN(CCO)CC1)c1ccccc1CC2	inactive
COc1ccc(C)cc1N(CC(=O)N1CCCC1)S(=O)(=O)c1ccccc1	inactive
CNC(=S)NNC(=O)c1cccn(Cc2ccccc2)c1=O	inactive
COCCCNC(=O)CSc1nc2ccc(N3CCOCC3)cc2c(=O)n1CCc1ccccc1	inactive
O=S1(=O)CC(NCc2ccccc2)C(Nc2ccc(Cl)cc2)C1 (stereo not drawn)	inactive
CCOc1ccc(Cn2c(SCCCCC#N)nc3c2c(=O)n(C)c(=O)n3C)cc1OCC	inactive
CN(C(=O)CN1C(=O)CCSc2ccc(S(=O)(=O)N3CCCC3)cc21)c1ccccc1	inactive
COc1cc(OC)cc(C2=Cc3ccccc3C(CC(=O)c3ccco3)N2c2ccc(-c3cnc(OC)nc3)cc2)c1 (stereo not drawn)	inactive
COc1cc(OC)c(C(=O)NC2CC(C)(C)NC(C)(C)C2)cc1OC	inactive
Cc1ccc(CNC(=O)CCS(=O)(=O)c2ccc3c(c2)CC(C)N3C(=O)C2CC2)o1 (stereo not drawn)	25.9 µM (active)
CC(=O)Nc1ccc(S(=O)(=O)NC2(C(F)(F)F)C(=O)NC(C)=C2C#N)cc1 (stereo not drawn)	inactive
O=C(Nc1cccc2cccnc12)c1cccc(Cl)c1	inactive
COCCn1c(=O)c(-c2ccccc2)nc2cnc(N3CCOCC3)nc21	inactive
